In PubChem BioAssay AID1159580 (chemical genetic matrix, 2015):
Values joined by “and” are separate entries in the source; they are usually repeats but may differ in a detail not shown here. Equal entries are not always repeated. The whole screen tested about 5,500 compounds, of which about 2,000 (36%) were called active. Roughly 18% stayed inconclusive and do not appear here. Rule as the data show it: active = normalized growth mostly below about 0.91 (no sharp cut-off); inconclusive = no clear call, values can overlap the other calls; inactive = mostly above about 0.92. This is one part of the list.

Assay: chemical genetic growth profiling, strain panel (AID 1159580);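 also: tested at 20 µM; growth read once vehicle control cultures reached saturation at 30 °C; 1 = growth at the plate median or of vehicle wells; lower values mean less growth of the strain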
Settings: S. cerevisiae deletion strains, growth OD

Measured: normalized growth

CC(C)(C)NCC(O)c1cc(O)cc(O)c1 (stereo not drawn)
inactive: locus YAL013W, strain DEP1, active compounds read low 1 | locus YAL021C, strain ccr4, active compounds read low 0.975 | locus YAL026C, strain drs2, active compounds read low 0.979 | locus YAL030W, strain snc1, active compounds read low 0.98 | locus YAL040C, strain CLN3, active compounds read low 0.976 | locus YBL061C, strain skt5, active compounds read low 0.963 | locus YBR009C, strain hhf1, active compounds read low 1.01 | locus YBR021W, strain FUR4, active compounds read low 1 | locus YBR023C, strain chs3, active compounds read low 0.972 | locus YBR171W, strain sec66, active compounds read low 0.986 | locus YBR229C, strain ROT2, active compounds read low 0.996 | locus YBR231C, strain swc5, active compounds read low 0.997 | locus YBR279W, strain paf1, active compounds read low 0.98 | locus YCL011C, strain gbp2, active compounds read low 0.985 | locus YCL016C, strain dcc1, active compounds read low 0.967 | locus YCL029C, strain bik1, active compounds read low 0.987 | locus YCL061C, strain MRC1 (second series), active compounds read low 0.988 | locus YCL069W, strain vba3, active compounds read low 0.988 | locus YCR088W, strain abp1, active compounds read low 0.984 | locus YDL005C, strain med2, active compounds read low 0.959 | locus YDL035C, strain GPR1, active compounds read low 0.994 | locus YDL040C, strain nat1, active compounds read low 0.973 | locus YDL074C, strain BRE1, active compounds read low 1.02 | locus YDL101C, strain DUN1, active compounds read low 0.987 | locus YDL134C, strain PPH21, active compounds read low 1 | locus YDL192W, strain arf1, active compounds read low 0.971 | locus YDR001C, strain nth1, active compounds read low 0.982 | locus YDR069C, strain doa4, active compounds read low 0.993 | locus YDR101C, strain arx1, active compounds read low 0.977 | locus YDR137W, strain rgp1, active compounds read low 0.962 | locus YDR159W, strain sac3, active compounds read low 0.983 | locus YDR162C, strain NBP2, active compounds read low 0.995 | locus YDR195W, strain ref2 0.998 | locus YDR297W, strain sur2, active compounds read low 0.99 | locus YDR318W, strain mcm21, active compounds read low 0.979 | locus YDR334W, strain swr1, active compounds read low 0.964 | locus YDR335W, strain msn5, active compounds read low 0.984 | locus YDR363W, strain ESC2, active compounds read low 0.957 | locus YDR388W, active compounds read low 0.988 | locus YDR392W, strain spt3, active compounds read low 0.883 | locus YDR502C, strain sam2, active compounds read low 0.978 | locus YEL003W, strain gim4, active compounds read low 0.992 | locus YEL037C, strain rad23, active compounds read low 0.972 | locus YEL061C, strain CIN8 (second series), active compounds read low 0.977 | locus YEL061C, strain CIN8, active compounds read low 0.994 | locus YER002W, strain NOP16, active compounds read low 1.01 | locus YER015W, strain faa2, active compounds read low 0.987 | locus YER016W, strain bim1, active compounds read low 0.946 | locus YER110C, active compounds read low 0.97 | locus YER111C, strain swi4, active compounds read low 0.967 | locus YER155C, strain BEM2 (second series), active compounds read low 0.975 | locus YER155C, strain BEM2, active compounds read low 0.991 | locus YER167W, strain BCK2, active compounds read low 0.993 | locus YFR010W, strain ubp6, active compounds read low 0.999 | locus YGL078C, strain dbp3, active compounds read low 0.981 | locus YGL086W, strain mad1, active compounds read low 0.987 | locus YGL167C, strain pmr1, active compounds read low 0.986 | locus YGL173C, strain kem1, active compounds read low 0.971 | locus YGL227W, strain vid30, active compounds read low 0.98 | locus YGL240W, strain doc1, active compounds read low 1.02 | locus YGL248W, strain PDE1, active compounds read low 0.999 | locus YGL253W, strain hxk2, active compounds read low 0.962 | locus YGR078C, strain PAC10, active compounds read low 0.993 | locus YGR135W, strain pre9, active compounds read low 0.982 | locus YGR229C, strain SMI1, active compounds read low 0.972 | locus YGR252W, strain gcn5, active compounds read low 1.15 | locus YHR013C, strain ard1, active compounds read low 0.955 | locus YHR027C, strain rpn1, active compounds read low 0.993 | locus YHR030C, strain SLT2, active compounds read low 0.981 and 0.948 | locus YHR079C, strain IRE1 (second series), active compounds read low 0.981 | locus YHR079C, strain IRE1, active compounds read low 0.974 | locus YHR094C, strain hxt1, active compounds read low 0.975 | locus YHR129C, strain ARP1, active compounds read low 1 | locus YHR142W, strain chs7, active compounds read low 0.973 | locus YHR200W, strain rpn10, active compounds read low 0.987 | locus YIL066C, strain RNR3, active compounds read low 0.994 | locus YIL073C, strain SPO22, active compounds read low 0.938 | locus YIL125W, strain kgd1, active compounds read low 0.958 | locus YIR030C, strain dcg1, active compounds read low 0.992 | locus YJL092W, strain hpr5, active compounds read low 0.99 | locus YJL095W, strain BCK1 (second series), active compounds read low 1 | locus YJL095W, strain BCK1, active compounds read low 1.01 and 0.964 | locus YJL115W, strain asf1, active compounds read low 1 | locus YJL129C, strain trk1, active compounds read low 0.934 | locus YJL134W, strain LCB3, active compounds read low 0.987 | locus YJL154C, strain vps35, active compounds read low 0.974 | locus YJL164C, strain tpk1, active compounds read low 1 | locus YJL166W, strain qcr8, active compounds read low 1.02 | locus YJL168C, strain set2, active compounds read low 0.984 | locus YJL187C, strain SWE1 (second series), active compounds read low 0.976 | locus YJR043C, strain POL32, active compounds read low 1 | locus YJR066W, strain TOR1, active compounds read low 0.916 | locus YJR075W, strain HOC1, active compounds read low 0.98
